Screening results: PubChem, National Center for Advancing Translational Sciences (NCATS)
DRD3 agonist: activates the human D3 dopamine receptor; AID 652048; D3R DiscoveRx beta-arrestin cells, luminescence, 90 min; max activation, %; actives 0.58% (n = 410,000); in the data active = max activation above about 30%
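Cells at 1500/well, incubated overnight, then treated with pinned compounds (dopamine as control) for 90 min at 37 degrees C. DiscoveRx reagent added for 30 - 60 minutes at room temperature; luminescence read.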
DRD3 antagonist: blocks the human D3 dopamine receptor | P35462 | max response, negative = inhibition, % | D3R cells, DiscoveRx beta-arrestin luminescence, antagonist mode; hits give low values | actives 2.5% (n = 360,000); in the data active = max response below about -50%; inconclusive = no clear call, values can overlap the other calls
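Cells plated overnight at 1500 cells/well, then exposed to library compounds with dopamine controls for 90 minutes at 37 degrees C. DiscoveRx reagent added for 30–60 minutes at room temperature; luminescence read, quantitative HTS format.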
GLP1R inv ag: acts as inverse agonist at human GLP-1 receptor. HEK293 GLP-1R CRE-luciferase, luminescence, 24 h; GLP-1R form is constitutively active. P43220. actives 1.6% (n = 410,000). Potency, µM (series often up to 38.3 µM), usual class: inhibitors; also: nearly all actives have a fitted effect of over 55% in size
Target sequence (P43220 whole entry, looked up): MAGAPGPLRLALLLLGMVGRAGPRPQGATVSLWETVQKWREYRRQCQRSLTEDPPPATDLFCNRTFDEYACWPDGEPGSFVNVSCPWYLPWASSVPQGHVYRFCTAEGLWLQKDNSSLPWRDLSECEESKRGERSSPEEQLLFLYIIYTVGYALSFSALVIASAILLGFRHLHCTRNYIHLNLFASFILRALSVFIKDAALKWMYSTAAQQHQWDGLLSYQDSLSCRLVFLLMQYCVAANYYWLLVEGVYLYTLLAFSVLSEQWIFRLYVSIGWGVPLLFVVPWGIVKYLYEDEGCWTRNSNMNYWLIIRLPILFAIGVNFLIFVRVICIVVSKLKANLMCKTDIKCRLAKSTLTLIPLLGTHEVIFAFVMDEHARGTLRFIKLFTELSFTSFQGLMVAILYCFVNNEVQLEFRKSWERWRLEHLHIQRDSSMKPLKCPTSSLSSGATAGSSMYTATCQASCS
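Seeding at 200 cells/uL, 12 h culture, 24 hr compound treatment, then luciferase reagent and a luminescence read; cells are HEK293 stably expressing a constitutively active GLP-1R plus cAMP-responsive luciferase.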
GLP1R ag: GLP-1 receptor (human) agonism. HEK293 GLP-1R CRE-luciferase, luminescence, 4-6 h; cells express a hypersensitive GLP-1R form. actives 0.007% (n = 380,000). Potency, µM (top dose mostly 45.6 µM), actives largely listed as activators. P43220
Large screens that a line does not name were inactive. A selection: hits, their analogues and other compounds. The true share with any hit is near 4.3%. Unless noted, calls follow the shape of the dose curve; as a rule, active = well fitted curve in the direction sought with a large enough effect; inconclusive = small, poorly fitted or top-dose-only effect, or another doubt; inactive = no such curve, though single readings can be large; an effect the other way counts as inactive or inconclusive.

COc1ccc(Cl)cc1S(=O)(=O)N1CCN(Cc2cccc(F)c2)CC1	GLP1R inv ag inconclusive (no result: DRD3 antagonist, GLP1R ag)
CC1CN(C(=O)CCC(=O)NCc2ccc(F)cc2)c2cc(Cl)ccc2O1 (centres undefined)	none (no result: DRD3 antagonist, GLP1R ag)
COc1ccc(CNC(=O)CSc2ncc(S(=O)(=O)c3ccc(C)c(Cl)c3)c(=O)[nH]2)cc1	none (no result: DRD3 antagonist)
COc1ccccc1OCC(=O)N/N=C1\CCCCc2ccccc21	GLP1R inv ag 10µM
Cc1ccc(Cn2c(C(=O)O)c(CNCc3ccc(OC(C)C)cc3)c3ccc(C)cc32)cc1	GLP1R inv ag 12.6µM (no result: DRD3 antagonist)
COc1ccccc1Cc1c(-c2cccc(Cl)c2)nc2ccc(Br)cn12	DRD3 antagonist -83.0, GLP1R inv ag inconclusive
Cc1cc(C)c2cccc(N)c2n1	GLP1R inv ag inconclusive
COc1ccc2sc(-c3ccc(SC)cc3)c(-c3ccc(O)cc3)c2c1	GLP1R inv ag 5.6µM
CCOc1ccc(NC(=O)CSc2nc3c(oc4ccccc43)c(=O)n2-c2cc(C)cc(C)c2)cc1	none (no result: DRD3 antagonist, GLP1R ag)
CCSc1nc(-c2ccccc2)nc2c1CCCC2	none
CCOC(=O)c1cc(OC)c2cccc(CN3CCCC(C)(C(=O)NCCOC)C3)c2c1 (centres undefined)	GLP1R inv ag inconclusive
CN(C)c1ccc(CNC(=O)CCCN2C(=O)c3cccnc3Oc3ccc(Cl)cc32)cc1	none (no result: DRD3 antagonist, GLP1R ag)
CCOc1cc(C=O)ccc1OCCSc1ccc(Cl)cc1	none
CC12CCC(=O)N1C(C(=O)Nc1nc3ccc(S(C)(=O)=O)cc3s1)CS2 (centres undefined)	none
CCOC(=O)N1CCN(C(=O)CSc2ccc3nnc(-c4cccnc4)n3n2)CC1	DRD3 antagonist -98.4
CN1CCN(C2=Nc3ccccc3Oc3ccc(Cl)cc32)CC1	DRD3 antagonist -110, GLP1R inv ag inconclusive
CN(C)CCOc1ccc(C(C)(C)c2ccccc2)cc1	none
CCN(CC)C(=O)[C@H]1CC(CC(=O)NCCCn2ccnc2)C(=O)N2CCc3c([nH]c4ccc(OC)cc34)[C@]12C (some centres undefined)	none
CC(C)CCn1nnnc1CN1CCN(C(c2ccccc2)c2ccccc2)CC1	GLP1R inv ag 12.6µM
COc1cc(NC(C)CCCN)c2ncccc2c1Oc1ccccc1 (centres undefined)	DRD3 antagonist -56.2, GLP1R inv ag inconclusive
Cc1c(C(=O)N2CCN(c3ncccn3)CC2)oc2c(Cl)cccc12	none
Cc1nc2ccn(Cc3ccco3)c(=O)c2cc1C(=O)Nc1ccc(F)cc1	GLP1R inv ag inconclusive (no result: DRD3 antagonist, GLP1R ag)
CCO[C@@H]1OC(C(=O)O)=C[C@H](C2CCCCC2)[C@H]1CCCO	DRD3 agonist 35
O=C(NC12CC3CC(CC(C3)C1)C2)c1cc(F)c(F)cc1Cl	GLP1R inv ag 10µM
Cc1cc(OCC(=O)NCCCN(C)C)cc(C)c1Br	GLP1R inv ag 2.82µM
Cc1cc(OCC(=O)N2CCOCC2)c(C(C)C)cc1Cl	DRD3 antagonist -77
CC(C)C[C@H]1CN=C(Nc2ccccc2)N1CCCC1CCCC1	DRD3 antagonist -51, GLP1R inv ag inconclusive
O=C(NCCCN1CCCC1=O)Nc1ccc(Br)cc1Cl	none
COc1cccc(OCC(O)CN2CCN(c3ncccn3)CC2)c1 (centres undefined)	none
O=[N+]([O-])c1ccc(NCCNc2ccc(Cl)nn2)cc1	DRD3 antagonist -74
Cc1ccc(Cc2c(-c3ccco3)nc3c(C)cc(Br)cn23)cc1	DRD3 antagonist inconclusive, GLP1R inv ag inconclusive
CN(C)CC1CCCCC1C1(O)c2ccccc2CSc2sccc21 (centres undefined)	DRD3 antagonist -73, GLP1R inv ag inconclusive
O=C(NCCNc1ccc([N+](=O)[O-])cc1)c1ccccc1Cl	DRD3 antagonist inconclusive
COc1cc(OC)cc(-c2c(-c3cccs3)c3cc(-c4ccc(C(N)=O)cc4)ccc3n2C)c1	DRD3 agonist 39
S=c1[nH]nc(-c2ccccn2)n1/N=C/c1ccc(Br)s1	DRD3 antagonist -56
Cc1nn(CC(C)C)c(Cl)c1C(=O)N(c1ccc(Cl)cc1F)S(C)(=O)=O	DRD3 antagonist inconclusive, GLP1R inv ag 8.91µM
O=C(c1ccccc1)N(Cc1ccccc1)c1ccccn1	none
CN(CC(=O)NC1CCCc2ccccc21)C1CCCCC1 (centres undefined)	DRD3 antagonist -51, GLP1R inv ag inconclusive
COc1cccc(OC)c1OCCCCN1CCCC1	none
CCc1ccccc1NC(=O)c1ccc2c(c1)N(Cc1cccc(Cl)c1)C(=O)c1ccccc1S2(=O)=O	none (no result: DRD3 antagonist)
O=[N+]([O-])c1cc(-c2csc(NCCc3nc4cc(Cl)c(Cl)cc4n3CCCO)n2)ccc1Cl	GLP1R inv ag 14µM
COc1ccc(CC(=O)N(Cc2ccccc2)c2cccc(C)c2)cc1OC	GLP1R inv ag inconclusive
CC[C@H](CC[C@@H](C)[C@H]1CC[C@H]2[C@@H]3CC=C4C[C@@H](O)CC[C@]4(C)[C@H]3CC[C@]12C)C(C)C	none (no result: DRD3 antagonist, GLP1R inv ag, GLP1R ag)
CSc1ccccc1NC(=O)C1(C)CCN1C(=O)Cc1ccc(Cl)cc1Cl (centres undefined)	GLP1R inv ag inconclusive
Cc1ccc(N2CCN(CC(O)COC3CCCCC3)CC2)cc1 (centres undefined)	DRD3 antagonist -90
COc1cc2c(cc1OC)CN(C(=O)C(C)(C)C)CC2	none
CCCn1c(C(C)Nc2nc(-c3cccc(Br)c3)cs2)nc2ccccc21 (centres undefined)	DRD3 agonist 30.5, GLP1R inv ag inconclusive
O=C(C[C@H]1C[C@H](C(=O)N2CCCCC2)[C@@]2(CCc3ccccc3)c3[nH]c4cc(-c5ccco5)ccc4c3CCN2C1=O)NCc1ccco1	DRD3 antagonist inconclusive, GLP1R inv ag 8.9µM
CN(C)CCN(C(=O)c1ccc(S(=O)(=O)N2CCCC2)cc1)c1nc2ccc(Br)cc2s1	DRD3 antagonist inconclusive, GLP1R inv ag 5.62µM
COc1ccc(C(CCNCc2ccc(OC(C)C)cc2)c2ccccc2OC)cc1 (centres undefined)	GLP1R inv ag inconclusive
CN(CCC#N)c1ccc(/C=C(\C#N)c2ccccn2)cc1	GLP1R inv ag inconclusive
Cc1ccc(C(=O)/C=C\C(=O)c2ccc(C)cc2)cc1	none
CCCCC/C=C\CCC(=O)N[C@H]1[C@H](Oc2c3cc4cc2Oc2ccc(cc2Cl)[C@@H](O[C@@H]2O[C@H](CO)[C@@H](O)[C@H](O)[C@H]2NC(C)=O)[C@@H]2NC(=O)[C@H](NC(=O)[C@@H]4NC(=O)[C@H]4NC(=O)[C@@H](Cc5ccc(c(Cl)c5)O3)NC(=O)[C@H](N)c3ccc(O)c(c3)Oc3cc(O)cc4c3)c3ccc(O)c(c3)-c3c(O[C@H]4O[C@H](CO)[C@@H](O)[C@H](O)[C@@H]4O)cc(O)cc3[C@@H](C(=O)O)NC2=O)O[C@H](CO)[C@@H](O)[C@@H]1O	none (no result: DRD3 antagonist, GLP1R inv ag, GLP1R ag)
c1ccc2[nH]ccc2c1	DRD3 agonist 50 (no result: DRD3 antagonist, GLP1R inv ag)
CCOC(=O)c1ccc(NC(=S)N(CCCN2CCCC2)Cc2cccs2)cc1	GLP1R inv ag 2.82µM
O=C(Cc1ccccc1)Nc1ccc(-c2nnc(-c3ccco3)o2)cc1	none
COc1cccc(-c2sc3ccc(OC)cc3c2-c2ccc(OCCN3CCCC3)cc2)c1	GLP1R inv ag inconclusive
Cc1ccc2cc(NC(=O)c3ccc(C(C)(C)C)cc3)ccc2n1	GLP1R inv ag 4µM
